Drawing on PubChem BioAssay (EPA / NIEHS), this text covers outcome and AC50 for 10 compounds.

Results filed as inconclusive are left out. Calls of active or inactive are those of the source. How the source made its calls, unless noted: active means hit-call score of the fitted dose curve at least 0.9, where 1 is the maximum; inactive means score below 0.9.

The target of test [1] is Glucocorticoid receptor (Homo sapiens) (UniProt P04150). Description: ATG_GR_TRANS: Attagene TRANS-FACTORIAL HepG2 Assay for human Glucocorticoid Receptor (GR) (AID 2282978; active means hit-call score of the fitted dose curve at least 0.9, where 1 is the maximum;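 further: activators score as hits since higher reporter transcript over DMSO is fitted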). To be noted: HepG2 Attagene TRANS GR reporter, mRNA transcription. The method, boiled down:
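HepG2 cells transiently transfected with multiplexed reporter units in which chimeric NR-GAL4 proteins drive GAL4-UAS reporters; 24 h compound exposure. Reporter mRNA measured by RT-PCR, 6-FAM labelling, HpaI digestion and capillary electrophoresis; gain-of-signal fitted versus DMSO.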

Test [2] concerns the target Hepatocyte nuclear factor 4-alpha (Homo sapiens) (UniProt P41235). The test is described as follows: ATG_HNF4a_TRANS: Attagene TRANS-FACTORIAL HepG2 Assay for human Hepatocyte Nuclear Factor 4 alpha (HNF4a) (AID 2282982; active means hit-call score of the fitted dose curve at least 0.9, where 1 is the maximum). To be noted: HepG2 HNF4a transactivation reporter, mRNA readout. The method, boiled down:
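Gain-of-signal mRNA induction, relative to DMSO vehicle, was read after 24 h compound treatment of HepG2 cells bearing transfected GAL4-UAS reporters. Detection used RT-PCR, 6-FAM primer extension and capillary electrophoresis.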

Test [3] addresses Nuclear receptor subfamily 4 group A member 2 (Homo sapiens) (UniProt P43354). Description: ATG_NURR1_TRANS: Attagene TRANS-FACTORIAL HepG2 Assay for human Nuclear Receptor Related Protein 1 (NURR1) (AID 2282985; active means hit-call score of the fitted dose curve at least 0.9, where 1 is the maximum). Particulars: HepG2 Attagene TRANS reporter, mRNA readout. The method, boiled down: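 HepG2 / transient MRTU transfection / 24 h compound exposure / RT-PCR + CE fluorescence of reporter mRNA / gain-of-signal vs DMSO.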

In test [4] the target is Nuclear respiratory factor 1 (Homo sapiens) (UniProt Q16656). Description: ATG_NRF1_CIS: Attagene CIS-FACTORIAL HepG2 Assay for human Nuclear Respiratory Factor 1 (NRF1) Orphan Gene (AID 2282987). Particulars: HepG2 NRF1 cis-element reporter, Attagene multiplex; actives raise or lower the signal. The method, boiled down:
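HepG2 cells transiently transfected with multiple reporter transcription units under cis-regulatory promoter control, so endogenous transcription-factor activity is read. After 24 h compound exposure, reporter mRNA quantified by RT-PCR, fluorescent labelling, HpaI digestion and capillary electrophoresis; bidirectional fitting versus DMSO.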

The nature of test [5]: ATG_NFI_CIS: Attagene CIS-FACTORIAL HepG2 Assay for human Nuclear Factor I (NFI) (AID 2282989). Particulars: HepG2 cis-regulatory reporter, NFI response element transcription; actives raise or lower the signal. An outline of the steps: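 After transient transfection of HepG2 with cis-promoter reporter constructs and 24 h dosing, RNA is reverse-transcribed, amplified, 6-FAM end-labelled and HpaI-digested before capillary analysis. Bidirectional curve fitting against DMSO.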

In test [6] the target is Myc proto-oncogene protein (Homo sapiens) (UniProt P01106). The test is described as follows: ATG_Myc_CIS: Attagene CIS-FACTORIAL HepG2 Assay for human Myelocytomatosis (Myc) Proto-Oncogene Transcription Factor (AID 2282990). To be noted: HepG2, Attagene cis-reporter transcription factor activity; actives raise or lower the signal. An outline of the steps:
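Transiently transfected HepG2 cells bearing cis-promoter reporter units for endogenous transcription factors; 24 h exposure. Reporter mRNA measured by RT-PCR, 6-FAM primer extension, HpaI cut and capillary electrophoresis; bidirectional fit relative to DMSO.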

A short description of test [7]: ATG_NF_kB_CIS: Attagene CIS-FACTORIAL HepG2 Assay for human Nuclear Factor Kappa B (NF-kB) (AID 2282991). Particulars: HepG2 Attagene cis-factorial NF-kB reporter mRNA; actives raise or lower the signal. The method, boiled down: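 HepG2 cells transiently transfected with multiplexed cis-element reporter units measuring endogenous transcription factor activity; reporter mRNA read 24 h after dosing by RT-PCR, fluorescent labelling, HpaI digestion and capillary electrophoresis. Bidirectional fit against DMSO baseline.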

Test [8] concerns the target Cellular tumor antigen p53 (Homo sapiens) (UniProt P04637). The test is described as follows: ATG_p53_CIS: Attagene CIS-FACTORIAL HepG2 Assay for human p53 Transcription Factor (AID 2282994). Particulars: HepG2 p53 cis-element reporter, Attagene mRNA; actives raise or lower the signal. The method, boiled down: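 HepG2, transient MRTU transfection (cis promoter elements, endogenous TFs); 24 h dosing; RNA isolation, RT-PCR, 6-FAM primer extension, HpaI digest, CE fluorescence; bidirectional fit vs DMSO.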

The target in test [9] is Transcriptional activator Myb (Homo sapiens) (UniProt P10242). Description: ATG_Myb_CIS: Attagene CIS-FACTORIAL HepG2 Assay for human Myeloblastosis (Myb) Proto-Oncogene Transcription Factor (AID 2282986). To be noted: HepG2 Attagene CIS-FACTORIAL Myb reporter transcription; actives raise or lower the signal. An outline of the steps:
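HepG2 cells were transiently transfected with cis-regulated multiple reporter transcription units reflecting endogenous Myb activity, then exposed to compound for 24 hours. Reporter mRNA was measured by RT-PCR with capillary electrophoresis; bidirectional fitting versus DMSO baseline.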

A short description of test [10]: ATG_NRF2_ARE_CIS: Attagene CIS-FACTORIAL HepG2 Assay for human Nuclear Factor Erythroid 2 Related Factor 2 (NFR2) response to Antioxidant Response Elements (ARE) (AID 2282992). Particulars: HepG2 Attagene ARE/NRF2 reporter, transcription factor activity; actives raise or lower the signal. The method, boiled down:
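Transient MRTU transfection of HepG2; 24 h compound exposure; TriZol RNA, RT with oligo(dT), PCR, 6-FAM primer extension, HpaI cut, CE. Bidirectional fit vs DMSO.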

Test [11] can be described thus: ATG_Oct_MLP_CIS: Attagene CIS-FACTORIAL HepG2 Assay for human Octamer-Binding Transcription Factor (Oct) (AID 2282993). Particulars: HepG2 Attagene cis-factorial Oct reporter, mRNA; actives raise or lower the signal. The method, boiled down:
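Cells of the HepG2 line express promoter-controlled reporter sequences whose mRNA levels, after 24 h treatment, are measured by RT-PCR and capillary electrophoresis. Increases and decreases are scored relative to DMSO.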

Test [12] concerns the target Bile acid receptor (Homo sapiens) (UniProt Q96RI1). Description: ATG_FXR_TRANS: Attagene TRANS-FACTORIAL HepG2 Assay for Farnesoid X Receptor (FXR) (AID 2282979; active means hit-call score of the fitted dose curve at least 0.9, where 1 is the maximum;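 further: hits raise reporter mRNA above DMSO so AC50 marks FXR activation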). To be noted: HepG2 Attagene TRANS FXR-GAL4 reporter transcription. The method, boiled down: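 Chimeric FXR-GAL4 activity in transiently transfected human HepG2 liver cells is scored as induction of reporter mRNA after 24 h of dosing. Detection uses RT-PCR with fluorescent labelling and capillary electrophoresis, with DMSO serving as baseline.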

In test [13] the target is Oxysterols receptor LXR-beta (Homo sapiens) (UniProt P55055). Description: ATG_LXRb_TRANS: Attagene TRANS-FACTORIAL HepG2 Assay for human Liver X Receptor beta (LXRb) (AID 2282981; active means hit-call score of the fitted dose curve at least 0.9, where 1 is the maximum). Particulars: HepG2 Attagene TRANS GAL4-LXRb reporter, mRNA. An outline of the steps:
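Gain-of-signal mRNA reporter endpoint, DMSO as negative control. Transiently transfected HepG2 cells carrying the NR-Gal4 chimera and GAL4-UAS reporter units were treated 24 h; transcripts quantified by RT-PCR and capillary electrophoresis fluorescence.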

Test [14] can be described thus: ATG_M_06_TRANS: Attagene TRANS-FACTORIAL HepG2 Assay for M06 Transcription Factor (Internal Marker) (AID 2282983; active means hit-call score of the fitted dose curve at least 0.9, where 1 is the maximum). Particulars: HepG2 Attagene TRANS M06 internal marker reporter. The method, boiled down: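 Measured by capillary electrophoresis of fluorescently labelled RT-PCR products, this endpoint reflects reporter mRNA in HepG2 cells harbouring exogenous NR-GAL4 reporter constructs after 24 h exposure, with DMSO as baseline.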

Test [15] is described as follows: ATG_M_32_TRANS: Attagene TRANS-FACTORIAL HepG2 Assay for M32 Transcription Factor (Internal Marker) (AID 2282984; active means hit-call score of the fitted dose curve at least 0.9, where 1 is the maximum;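 further: transcript level of a background control reporter unit measured by RT-PCR and capillary electrophoresis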). To be noted: HepG2 Attagene TRANS M32 internal marker reporter. The method, boiled down: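 Capillary electrophoresis of 6-FAM-labelled reporter fragments gives the signal; data fitted for gain over DMSO negative control. Source: HepG2 cells bearing transient multiple reporter transcription units, 24 h exposure.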

The nature of test [16]: BSK_3C_TissueFactor: BioMAP Diversity Plus: 3C Assay for Tissue Factor Biomarker Activity (AID 2282997). To be noted: BioMAP 3C HUVEC, tissue factor biomarker readout; actives raise or lower the signal. An outline of the steps:
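Values derive from bidirectional curve fitting against DMSO of Tissue Factor ELISA signals, taken 24 h after dosing primary human umbilical vein endothelial cells.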

The nature of test [17]: BSK_3C_uPAR: BioMAP Diversity Plus: 3C Assay for Urokinase-type plasminogen activator receptor (uPAR) Biomarker Activity (AID 2282998). Particulars: BioMAP 3C HUVEC, uPAR biomarker ELISA; actives raise or lower the signal. An outline of the steps:
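Endothelial primary cells of human umbilical vein origin received test chemical; 24 h later uPAR was assayed by ELISA. Fitting was bidirectional, DMSO as negative control.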
(In general: In an ELISA, binding on a coated surface is turned into a signal by an enzyme label.)

Test [18] in a line: BSK_3C_VCAM1: BioMAP Diversity Plus: 3C Assay for Vascular cell adhesion molecule 1 (VCAM1) Biomarker Activity (AID 2282999). Particulars: BioMAP 3C HUVEC, VCAM1 ELISA, cytokine-stimulated; actives raise or lower the signal. An outline of the steps:
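Human umbilical vein endothelial cells (3C system), biomarker read by ELISA 24 h after dosing; bidirectional fit against DMSO baseline. Cytotoxicity tracked by SRB total-protein staining in parallel cultures at biomarker time.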

In test [19] the target is Oxysterols receptor LXR-alpha (Homo sapiens) (UniProt Q13133). The test is described as follows: ATG_LXRa_TRANS: Attagene TRANS-FACTORIAL HepG2 Assay for human Liver X Receptor alpha (LXRa) (AID 2282980; active means hit-call score of the fitted dose curve at least 0.9, where 1 is the maximum). To be noted: HepG2 Attagene TRANS reporter, LXRa transactivation. The method, boiled down: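 Transient HepG2 transfectants, 24 h dosing, RT-PCR/CE mRNA reporter quantitation; gain-of-signal vs DMSO.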

Nuclear receptor subfamily 4 group A member 2 (Homo sapiens), sequence (P43354 whole entry, looked up): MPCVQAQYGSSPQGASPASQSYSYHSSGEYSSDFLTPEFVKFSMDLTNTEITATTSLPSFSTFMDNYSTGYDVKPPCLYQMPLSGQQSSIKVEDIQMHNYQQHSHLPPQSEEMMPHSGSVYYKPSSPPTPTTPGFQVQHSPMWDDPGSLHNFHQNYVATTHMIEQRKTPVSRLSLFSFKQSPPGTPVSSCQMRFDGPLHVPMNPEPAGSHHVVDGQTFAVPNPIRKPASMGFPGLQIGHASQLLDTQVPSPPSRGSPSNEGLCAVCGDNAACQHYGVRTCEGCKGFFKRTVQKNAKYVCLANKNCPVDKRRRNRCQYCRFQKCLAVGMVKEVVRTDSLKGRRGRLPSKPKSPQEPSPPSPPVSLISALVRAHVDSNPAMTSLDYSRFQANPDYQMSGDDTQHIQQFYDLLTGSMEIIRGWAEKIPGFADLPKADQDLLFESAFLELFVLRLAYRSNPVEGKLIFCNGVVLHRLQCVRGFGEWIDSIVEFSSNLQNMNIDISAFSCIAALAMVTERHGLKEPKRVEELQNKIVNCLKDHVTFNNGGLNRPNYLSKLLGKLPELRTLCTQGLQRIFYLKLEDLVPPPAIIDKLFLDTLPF
Cellular tumor antigen p53 (Homo sapiens), sequence (P04637 whole entry, looked up): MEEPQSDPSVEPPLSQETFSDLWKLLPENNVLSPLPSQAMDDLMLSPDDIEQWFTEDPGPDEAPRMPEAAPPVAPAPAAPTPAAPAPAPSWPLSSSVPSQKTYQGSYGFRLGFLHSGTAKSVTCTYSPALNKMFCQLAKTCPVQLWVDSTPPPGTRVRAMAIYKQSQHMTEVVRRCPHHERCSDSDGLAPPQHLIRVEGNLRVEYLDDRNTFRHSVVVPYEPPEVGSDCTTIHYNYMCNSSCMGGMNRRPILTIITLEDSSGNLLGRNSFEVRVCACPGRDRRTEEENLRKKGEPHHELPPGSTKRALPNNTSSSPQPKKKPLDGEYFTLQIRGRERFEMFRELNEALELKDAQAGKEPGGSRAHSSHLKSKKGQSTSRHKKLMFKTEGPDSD
Transcriptional activator Myb (Homo sapiens), sequence (P10242 whole entry, looked up): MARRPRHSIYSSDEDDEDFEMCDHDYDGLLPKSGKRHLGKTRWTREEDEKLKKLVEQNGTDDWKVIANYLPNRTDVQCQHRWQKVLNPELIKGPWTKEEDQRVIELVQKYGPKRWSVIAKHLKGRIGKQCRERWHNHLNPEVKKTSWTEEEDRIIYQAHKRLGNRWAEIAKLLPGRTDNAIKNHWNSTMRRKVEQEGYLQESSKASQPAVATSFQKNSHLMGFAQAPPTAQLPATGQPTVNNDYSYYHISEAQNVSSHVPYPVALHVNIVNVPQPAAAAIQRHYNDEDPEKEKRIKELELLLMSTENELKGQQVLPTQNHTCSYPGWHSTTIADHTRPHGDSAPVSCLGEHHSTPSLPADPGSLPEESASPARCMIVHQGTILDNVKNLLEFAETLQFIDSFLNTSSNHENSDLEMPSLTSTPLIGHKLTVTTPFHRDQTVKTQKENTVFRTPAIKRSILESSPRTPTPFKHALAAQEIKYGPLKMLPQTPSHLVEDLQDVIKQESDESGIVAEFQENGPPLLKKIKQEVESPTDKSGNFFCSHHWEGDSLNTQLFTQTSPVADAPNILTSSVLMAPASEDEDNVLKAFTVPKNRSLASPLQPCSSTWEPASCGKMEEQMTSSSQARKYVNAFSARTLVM
Oxysterols receptor LXR-beta (Homo sapiens), sequence (P55055 whole entry, looked up, the tested form may be a part): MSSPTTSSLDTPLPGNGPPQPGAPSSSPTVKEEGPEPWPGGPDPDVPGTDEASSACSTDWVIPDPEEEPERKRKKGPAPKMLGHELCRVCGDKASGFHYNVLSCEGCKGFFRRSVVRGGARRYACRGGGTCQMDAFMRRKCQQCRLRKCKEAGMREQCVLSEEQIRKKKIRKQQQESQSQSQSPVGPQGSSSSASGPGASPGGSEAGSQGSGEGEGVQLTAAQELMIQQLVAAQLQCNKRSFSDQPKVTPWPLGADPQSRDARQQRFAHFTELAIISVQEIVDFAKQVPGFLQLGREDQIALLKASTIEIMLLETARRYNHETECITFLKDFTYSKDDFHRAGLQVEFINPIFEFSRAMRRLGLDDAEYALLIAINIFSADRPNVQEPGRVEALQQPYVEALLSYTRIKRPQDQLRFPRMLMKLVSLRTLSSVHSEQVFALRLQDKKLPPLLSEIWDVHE
Bile acid receptor (Homo sapiens), sequence (Q96RI1 whole entry, looked up, the tested form may be a part): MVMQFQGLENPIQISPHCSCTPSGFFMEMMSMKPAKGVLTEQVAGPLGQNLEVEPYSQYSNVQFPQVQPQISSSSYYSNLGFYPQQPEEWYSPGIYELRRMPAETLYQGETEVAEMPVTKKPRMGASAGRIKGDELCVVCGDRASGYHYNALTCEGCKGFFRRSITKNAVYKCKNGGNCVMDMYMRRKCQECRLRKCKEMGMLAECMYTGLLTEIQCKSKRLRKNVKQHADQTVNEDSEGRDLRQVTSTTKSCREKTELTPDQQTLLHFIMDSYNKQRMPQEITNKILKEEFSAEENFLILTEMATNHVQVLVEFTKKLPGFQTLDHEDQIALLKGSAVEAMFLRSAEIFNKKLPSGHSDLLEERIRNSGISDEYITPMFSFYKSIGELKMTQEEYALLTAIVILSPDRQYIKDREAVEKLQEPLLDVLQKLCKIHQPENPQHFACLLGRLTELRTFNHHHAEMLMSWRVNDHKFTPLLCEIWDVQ
Myc proto-oncogene protein (Homo sapiens), sequence (P01106 whole entry, looked up): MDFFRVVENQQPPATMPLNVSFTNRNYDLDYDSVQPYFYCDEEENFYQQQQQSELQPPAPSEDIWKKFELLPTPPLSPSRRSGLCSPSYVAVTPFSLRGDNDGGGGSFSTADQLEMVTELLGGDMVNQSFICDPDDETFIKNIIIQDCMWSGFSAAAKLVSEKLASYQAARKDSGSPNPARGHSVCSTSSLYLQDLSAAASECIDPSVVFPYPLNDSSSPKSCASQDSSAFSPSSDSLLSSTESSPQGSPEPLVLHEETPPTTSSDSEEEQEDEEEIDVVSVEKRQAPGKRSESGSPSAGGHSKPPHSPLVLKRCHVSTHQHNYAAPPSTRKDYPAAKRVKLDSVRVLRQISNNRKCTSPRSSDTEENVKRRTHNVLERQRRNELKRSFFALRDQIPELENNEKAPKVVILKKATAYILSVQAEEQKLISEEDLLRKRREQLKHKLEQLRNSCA
Nuclear respiratory factor 1 (Homo sapiens), sequence (Q16656 whole entry, looked up): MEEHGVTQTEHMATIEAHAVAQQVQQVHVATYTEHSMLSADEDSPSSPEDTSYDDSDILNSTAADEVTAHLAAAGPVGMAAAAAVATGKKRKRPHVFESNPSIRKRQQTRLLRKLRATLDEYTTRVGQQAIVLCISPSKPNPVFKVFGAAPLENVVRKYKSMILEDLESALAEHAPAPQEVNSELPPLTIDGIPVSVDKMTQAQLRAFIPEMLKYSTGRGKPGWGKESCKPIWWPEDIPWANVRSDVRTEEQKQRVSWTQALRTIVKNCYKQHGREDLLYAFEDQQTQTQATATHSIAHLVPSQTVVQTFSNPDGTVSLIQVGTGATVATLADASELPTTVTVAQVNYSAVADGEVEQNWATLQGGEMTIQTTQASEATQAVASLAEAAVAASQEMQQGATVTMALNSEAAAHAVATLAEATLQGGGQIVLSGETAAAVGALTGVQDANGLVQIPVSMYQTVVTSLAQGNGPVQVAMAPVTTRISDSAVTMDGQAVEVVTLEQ
Glucocorticoid receptor (Homo sapiens), sequence (P04150 whole entry, looked up, the tested form may be a part): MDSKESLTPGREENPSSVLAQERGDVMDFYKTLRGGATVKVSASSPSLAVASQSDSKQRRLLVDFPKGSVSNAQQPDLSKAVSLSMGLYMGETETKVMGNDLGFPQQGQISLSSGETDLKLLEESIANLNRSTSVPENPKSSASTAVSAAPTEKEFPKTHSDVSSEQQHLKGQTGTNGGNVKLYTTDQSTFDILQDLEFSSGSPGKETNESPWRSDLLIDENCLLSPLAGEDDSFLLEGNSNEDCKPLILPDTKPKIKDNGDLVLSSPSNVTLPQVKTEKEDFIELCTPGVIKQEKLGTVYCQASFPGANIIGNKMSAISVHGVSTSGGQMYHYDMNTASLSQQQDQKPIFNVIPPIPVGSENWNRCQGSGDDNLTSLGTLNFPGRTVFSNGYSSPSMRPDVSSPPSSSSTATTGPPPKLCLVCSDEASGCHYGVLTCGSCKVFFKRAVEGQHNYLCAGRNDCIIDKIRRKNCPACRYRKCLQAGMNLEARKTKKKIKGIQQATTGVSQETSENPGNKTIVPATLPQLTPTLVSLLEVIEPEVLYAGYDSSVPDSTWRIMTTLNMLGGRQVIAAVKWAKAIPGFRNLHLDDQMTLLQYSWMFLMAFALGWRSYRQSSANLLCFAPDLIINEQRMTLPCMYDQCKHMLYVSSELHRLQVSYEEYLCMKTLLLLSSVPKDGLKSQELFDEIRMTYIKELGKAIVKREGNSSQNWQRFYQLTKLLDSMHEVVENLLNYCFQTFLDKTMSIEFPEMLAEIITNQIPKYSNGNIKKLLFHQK
Hepatocyte nuclear factor 4-alpha (Homo sapiens), sequence (P41235 whole entry, looked up, the tested form may be a part): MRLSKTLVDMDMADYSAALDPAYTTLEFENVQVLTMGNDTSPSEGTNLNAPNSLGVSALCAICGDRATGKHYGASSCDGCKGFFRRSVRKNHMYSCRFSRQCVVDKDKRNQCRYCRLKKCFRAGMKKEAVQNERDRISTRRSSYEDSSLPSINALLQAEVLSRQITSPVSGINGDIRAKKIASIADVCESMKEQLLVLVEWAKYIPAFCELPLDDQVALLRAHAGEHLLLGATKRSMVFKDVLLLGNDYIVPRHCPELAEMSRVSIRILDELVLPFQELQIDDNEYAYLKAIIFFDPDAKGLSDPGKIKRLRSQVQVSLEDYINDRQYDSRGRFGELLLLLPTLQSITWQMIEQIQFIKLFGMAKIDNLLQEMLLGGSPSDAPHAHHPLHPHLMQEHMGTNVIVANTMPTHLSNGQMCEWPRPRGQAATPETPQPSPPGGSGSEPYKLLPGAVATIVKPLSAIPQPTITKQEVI

`CC(CCO)CC(C)(C)C` (stereo unspecified): the call in test [1], in test [2], in [3], in [4], in test [5] and in test [6] was inactive. The outcome in [7] and in [8] was inactive.

Regarding `CCCCCC1CCC(=O)O1` (stereo unspecified), the compound was classed as inactive in test [1], in test [3], in test [9], in test [4], in test [5] and in test [6]. Further, the call in [7], in [10], in test [11] and in test [8] was inactive.

As a reminder, the AC50 is the concentration giving half of the maximal activity seen. As for `CCC(=O)OCC=Cc1ccccc1`, the compound was classed as inactive in [12], in test [13], in test [2], in [14], in test [15] and in [9]. Moreover, the outcome in test [4], in [5], in test [6], in test [7], in test [11] and in [8] was inactive. For the same compound, the result in test [16] and in [18] was inactive. For the same compound, the concentration at half-maximal activity (AC50) in test [10] is 36.3 µM (active); in test [17] it was 20 µM (active).

For the compound `CCOC(=O)C(=O)OCC`, the call in test [1], in test [9], in [4], in [5], in [6] and in test [7] was inactive. Besides, the result in test [10], in test [11] and in test [8] was inactive.

As for `CCCCOCCOC(=O)c1ccccc1C(=O)OCCOCCCC`, the compound was classed as inactive in test [12], in test [13], in [14], in test [15], in test [9] and in [4]. In addition, the compound was called inactive in test [5], in test [6] and in test [11]. For the same compound, the AC50 was 45.3 µM (active) in test [3] and 37.7 µM (active) in test [10].

On to `COc1ccc(N)c(C)c1`, for which the call in test [12], in [19], in test [13], in test [3], in test [9] and in test [4] was inactive. Besides, the call in test [5], in [6], in test [7] and in [11] was inactive.

As for `CCC(=O)OC/C=C(\C)CCC=C(C)C`, the result in test [1], in [2], in [14], in test [9], in test [4] and in test [5] was inactive. In addition, the call in [7], in test [10], in [11] and in [8] was inactive.

Turning to `CC(=O)OC/C=C(C)/C=C/C=C(C)/C=C/C1=C(C)CCCC1(C)C`, the outcome in test [19], in test [2], in test [15], in test [3], in test [9] and in test [6] was inactive. Besides, in test [11], the compound was called inactive. For the same compound, the AC50 is 167 µM (active) in test [4], 39.8 µM (active) in test [7], 3.64 µM (active) in [10] and 146 µM (active) in [8].

As for `CCC(C)(C)C1CCC(OC)CC1` (stereo unspecified), the result in [19], in test [13], in test [3], in test [9], in test [4] and in test [5] was inactive. Besides, the call in [6], in [7] and in test [11] was inactive.

With `CCCC(O)C(CC)CO` (stereo unspecified), the call in [19], in [2], in [14], in test [15], in test [3] and in [9] was inactive. The compound was called inactive in test [4], in [5], in test [7], in test [10], in test [11] and in test [8].
